According to PubChem BioAssay:
For part of these data: Potency and affinity values are given separately. The source made the active and inactive calls. Unless noted, no rule for the calls is given here.

Key:
[1] = antimalarial activity against Dd2 strain (AID 2302;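 active = growth inhibition above 50% at the single 2 µM test dose, taken to imply half-maximal potency below 2 µM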;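 also: 0% = DMSO untreated growth and 100% = chloroquine plus artemisinin killed control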); conditions: P. falciparum Dd2 in RBCs, LDH growth readout, 72 h; at 2 µM; hits give high values
[2] = HepG2 cytotoxicity, primary screen, cytotoxicity control for P. falciparum antimalarial project, cell-based, ATP luminescence (AID 2303;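 active = inhibition above 50%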;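 also: 0% = DMSO wells and 100% = digitonin-killed cells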); conditions: HepG2 viability, 24-48 h, at 10 µM, hits give high values
[3] = molecular target: L-lactate dehydrogenase (Plasmodium falciparum (isolate CDC / Honduras)) (UniProt Q27743); assay: PfLDH activity inhibition – cell lysate, 3D7 strain, counter-screen for P. falciparum growth inhibition project (AID 2304);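 also: 0% = vehicle and 100% = reference inhibitor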; conditions: P. falciparum 3D7 crude extract, LDH APAD/NBT absorbance; at 2 µM; hits give high values
[4] = inhibition of 3D7 malaria parasite growth – strain 3D7 (AID 2306);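 also: 0% = DMSO wells and 100% = chloroquine plus artemisinin control wells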; conditions: P. falciparum 3D7 erythrocytic growth, LDH absorbance, 72 h; at 2 µM; hits give high values
[5] = molecular target: Calcium-dependent protein kinase 1 (Plasmodium falciparum (isolate 3D7)) (UniProt P62344); assay: PfCDPK1 kinase inhibitors, biochemical, TCAMS library (AID 1159585; cut-off not given, nearly all actives have IC50 up to about 0.98 µM;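 also: inhibitors leave more ATP so luminescence rises with inhibition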); conditions: recombinant PfCDPK1, Kinase-Glo ATP depletion luminescence
[6] = molecular target: Plasmodium falciparum protein kinase 6 (PK6, PF3D7_1337100) (UniProt Q8IDW1); assay: PfPK6 kinase inhibitors, biochemical, TCAMS library (AID 1159586); conditions: recombinant PfPK6, Kinase-Glo ATP depletion luminescence
[7] = molecular target: Protein kinase 7 (PK7), Plasmodium falciparum 3D7 (PF3D7_0213400) (UniProt Q7YTF7); assay: inhibition of Plasmodium PK7 catalytic activity – biochemical, TCAMS antimalarial set, Kinase-Glo luminescence (AID 1159587); conditions: recombinant PfPK7, Kinase-Glo ATP depletion luminescence
[8] = molecular target: Calcium-dependent protein kinase 4 (Plasmodium falciparum (isolate 3D7)) (UniProt Q8IBS5); assay: PfCDPK4 kinase inhibitors, biochemical, TCAMS library (AID 1159588; cut-off not given, nearly all actives have IC50 up to about 0.91 µM); conditions: recombinant PfCDPK4, Kinase-Glo ATP depletion luminescence
Calcium-dependent protein kinase 4 (Plasmodium falciparum (isolate 3D7)), sequence (Q8IBS5 whole entry, looked up): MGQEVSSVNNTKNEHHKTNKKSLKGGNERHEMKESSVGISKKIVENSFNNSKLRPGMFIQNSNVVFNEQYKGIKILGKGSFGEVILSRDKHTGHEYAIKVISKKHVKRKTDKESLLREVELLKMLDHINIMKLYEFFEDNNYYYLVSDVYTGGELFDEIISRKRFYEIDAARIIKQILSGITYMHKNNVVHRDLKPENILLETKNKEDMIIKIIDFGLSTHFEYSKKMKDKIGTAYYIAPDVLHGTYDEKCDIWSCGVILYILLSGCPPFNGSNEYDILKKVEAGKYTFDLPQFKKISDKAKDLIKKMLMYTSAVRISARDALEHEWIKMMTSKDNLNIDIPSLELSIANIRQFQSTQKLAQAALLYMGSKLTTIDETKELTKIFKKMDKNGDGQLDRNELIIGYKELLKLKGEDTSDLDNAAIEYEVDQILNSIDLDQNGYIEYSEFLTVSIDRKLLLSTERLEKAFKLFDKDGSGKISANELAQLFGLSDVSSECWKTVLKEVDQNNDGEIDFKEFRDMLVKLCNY

Plasmodium falciparum protein kinase 6 (PK6, PF3D7_1337100), sequence (Q8IDW1 1-305): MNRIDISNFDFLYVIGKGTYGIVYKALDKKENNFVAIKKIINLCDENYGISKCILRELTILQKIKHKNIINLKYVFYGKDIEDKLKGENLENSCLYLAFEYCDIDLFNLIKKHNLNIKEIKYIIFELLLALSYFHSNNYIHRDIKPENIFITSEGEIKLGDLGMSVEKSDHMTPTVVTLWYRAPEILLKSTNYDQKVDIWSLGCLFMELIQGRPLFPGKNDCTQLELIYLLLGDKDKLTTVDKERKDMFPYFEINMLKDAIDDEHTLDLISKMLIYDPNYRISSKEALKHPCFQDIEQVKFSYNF
Calcium-dependent protein kinase 1 (Plasmodium falciparum (isolate 3D7)), sequence (P62344 whole entry, looked up): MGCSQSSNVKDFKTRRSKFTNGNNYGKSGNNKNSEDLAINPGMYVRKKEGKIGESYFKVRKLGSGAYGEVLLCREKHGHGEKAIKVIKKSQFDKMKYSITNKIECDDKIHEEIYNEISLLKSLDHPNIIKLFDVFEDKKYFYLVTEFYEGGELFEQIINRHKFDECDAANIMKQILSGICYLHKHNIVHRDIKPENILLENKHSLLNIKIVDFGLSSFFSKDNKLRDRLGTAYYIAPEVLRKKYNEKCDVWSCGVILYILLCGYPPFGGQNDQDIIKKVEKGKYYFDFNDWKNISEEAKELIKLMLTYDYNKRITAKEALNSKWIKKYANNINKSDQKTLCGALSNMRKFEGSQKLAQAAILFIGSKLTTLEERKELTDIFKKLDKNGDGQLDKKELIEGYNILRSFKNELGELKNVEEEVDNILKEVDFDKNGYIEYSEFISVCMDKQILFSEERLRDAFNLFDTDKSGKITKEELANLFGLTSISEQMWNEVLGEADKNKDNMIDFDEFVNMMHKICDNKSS
Protein kinase 7 (PK7), Plasmodium falciparum 3D7 (PF3D7_0213400), sequence (Q7YTF7 1-343): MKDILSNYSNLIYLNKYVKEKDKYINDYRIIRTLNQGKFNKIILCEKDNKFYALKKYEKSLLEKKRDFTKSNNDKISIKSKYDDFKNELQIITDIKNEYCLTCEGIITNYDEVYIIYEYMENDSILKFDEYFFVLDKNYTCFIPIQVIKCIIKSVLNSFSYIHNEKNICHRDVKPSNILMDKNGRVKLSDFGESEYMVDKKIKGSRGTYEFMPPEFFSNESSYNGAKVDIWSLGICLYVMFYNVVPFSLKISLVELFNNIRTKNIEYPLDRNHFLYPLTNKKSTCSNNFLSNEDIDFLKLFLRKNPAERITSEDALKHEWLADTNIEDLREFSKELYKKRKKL
L-lactate dehydrogenase (Plasmodium falciparum (isolate CDC / Honduras)), sequence (Q27743 whole entry, looked up): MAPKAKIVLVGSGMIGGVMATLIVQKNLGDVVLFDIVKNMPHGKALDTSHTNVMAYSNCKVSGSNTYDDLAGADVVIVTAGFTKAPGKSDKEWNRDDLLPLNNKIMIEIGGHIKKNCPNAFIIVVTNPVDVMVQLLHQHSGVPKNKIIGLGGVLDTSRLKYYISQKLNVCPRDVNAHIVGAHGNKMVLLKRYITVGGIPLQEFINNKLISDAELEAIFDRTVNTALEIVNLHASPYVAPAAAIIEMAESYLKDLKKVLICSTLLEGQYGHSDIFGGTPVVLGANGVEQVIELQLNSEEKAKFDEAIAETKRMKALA

CCOC(=O)C1=C(C)NC2=C(C(=O)CC(C)(C)C2)C1c1ccc(Cl)cc1 (centres undefined)
inactive: inhibition [2] 4% | inhibition [3] 1% | outcome [5] | outcome [6] | outcome [7] | outcome [8]
active: growth inhibition [1] 84% | growth inhibition [4] 96%

O=C(Nc1ccccc1Cc1ccccc1)c1ccccc1C(F)(F)F
active: growth inhibition [1] 85% | growth inhibition [4] 99%
inactive: inhibition [2] 0% | inhibition [3] 3% | outcome [5] | outcome [6] | outcome [7] | outcome [8]

CC(C)(C)OC(=O)Nc1cccc(-c2csc(N=C(N)N)n2)c1
active: growth inhibition [1] 83% | growth inhibition [4] 97%
inactive: inhibition [2] 4% | inhibition [3] 2% | outcome [5] | outcome [6] | outcome [7] | outcome [8]
